High-throughput results from PubChem BioAssay.
D3 antag: blocks the human D3 dopamine receptor; P35462; D3R cells, DiscoveRx beta-arrestin luminescence, antagonist mode; hits give low values; max response, negative = inhibition, %; 360,000 tested, 2.5% active; AID 652054; in the data active means max response below about -50%; further: on the % scale 0 is the no-effect control and ±100 the full control effect
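Cells expressing the human receptor were seeded at 1500 cells/well, incubated overnight at 37 degrees C in 5% CO2, then exposed to library compounds with dopamine controls for 90 minutes at 37 degrees C before luminescent detection.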
D1 agonist: agonists of human D1 dopamine receptor; AID 504660; P21728; activation, % at 2 µM; HEK293 T-REx D1 cells, calcium flux, agonist mode; 360,000 tested, 1% active; in the data active means activation above about 30%; further: 0% is about no effect
Target sequence (P21728 whole entry, looked up): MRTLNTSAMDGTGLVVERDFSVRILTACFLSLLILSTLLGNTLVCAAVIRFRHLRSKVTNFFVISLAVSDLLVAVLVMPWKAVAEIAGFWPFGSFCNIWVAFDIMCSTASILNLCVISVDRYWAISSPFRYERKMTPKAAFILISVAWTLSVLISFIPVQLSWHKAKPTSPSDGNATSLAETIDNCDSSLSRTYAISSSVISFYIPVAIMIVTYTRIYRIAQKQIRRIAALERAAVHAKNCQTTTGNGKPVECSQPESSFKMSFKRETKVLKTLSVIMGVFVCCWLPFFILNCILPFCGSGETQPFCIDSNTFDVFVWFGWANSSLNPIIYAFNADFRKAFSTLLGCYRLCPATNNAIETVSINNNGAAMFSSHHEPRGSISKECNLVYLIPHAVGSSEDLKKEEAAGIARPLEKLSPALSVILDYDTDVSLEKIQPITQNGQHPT
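Tetracycline-induced HEK293 TREx D1 cells, force-coupled to calcium signalling, were dye-loaded with a no-wash calcium kit. Compound was pin-added after a 10 s baseline. Fluorescence was read kinetically at 1 cycle/s for 180 s, with calcium rises flagged as agonism.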
D1 antagonist: blocks dopamine activation of the human D1 receptor | HEK293 TREx D1 cells, calcium flux, dopamine EC80; hits give low values | activity change, negative = inhibition, % at 10 µM | 360,000 tested, 3.2% active | AID 504652; in the data active means activity change below about -30%; further: on the % scale 0 is the no-effect control and ±100 the full control effect
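HEK293 T-REx cells expressing inducible, force-coupled D1 receptor; no-wash Ca dye, 30–90 min RT. Cmpd → 180 s read at 1 Hz → EC80 DA → 180 s read.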
D1 potentiator: potentiators of human D1 dopamine receptor; HEK293 TREx D1 cells, calcium flux, dopamine EC20 potentiation; potentiation, % at 10 µM; 360,000 tested, 0.036% active; AID 504651; in the data active means potentiation above about 30%; further: 0% is about no effect
D3 ag: agonists of human D3 dopamine receptor; D3R DiscoveRx beta-arrestin cells, luminescence, 90 min; max activation, %; 410,000 tested, 0.58% active; AID 652048; in the data active means max activation above about 30%; further: 0% is about no effect
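Cells at 1500/well, incubated overnight, then treated with pinned compounds (dopamine as control) for 90 min at 37 degrees C. DiscoveRx reagent added for 30 - 60 minutes at room temperature; luminescence read.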
* hit, by the source's call. Hits are enriched below; roughly 6% of the tested compounds scored in any of these assays.

For CCOc1ccc(S(=O)(=O)N(C)c2ccc(OCC(=O)NCC3CCCO3)cc2)cc1 (configuration not stated) the results were D3 antag 6, D1 agonist 3, D1 antagonist 14, D1 potentiator 15 and D3 ag -1.
`CCN(CC)CCSc1nc2ccccc2n1Cc1ccccc1` gave D3 antag -54*, D1 agonist 11, D1 antagonist -39*, D1 potentiator -17 and D3 ag -17.
Screening CCCCNC(=O)CCCn1c(=O)c2ccccc2n(Cc2cccc(Cl)c2)c1=O returned D1 agonist 1, D1 antagonist 7, D1 potentiator -1 and D3 ag -2.
For CC(=O)c1cc(C)ccc1OC(=O)CCN1C(=O)C2C3c4ccccc4C(c4ccccc43)C2C1=O (configuration not stated) the results were D3 antag 8, D1 agonist 0, D1 antagonist 12, D1 potentiator 4 and D3 ag 38*.
For CCC(C)NCCOc1ccc(Br)cc1 (configuration not stated) the results were D3 antag -68*, D1 agonist 5, D1 antagonist 10, D1 potentiator -5 and D3 ag -5.
Cc1ccc(NC(=O)Cn2c(O)c(N=NC(=O)c3cc([N+](=O)[O-])ccc3O)c3ccccc32)cc1 was read as D1 agonist -1, D1 antagonist -40* and D1 potentiator -7.
`O=C(NCc1cccs1)C1CC(c2ccc(Cl)cc2)=NO1` (configuration not stated) gave D3 antag -18, D1 agonist 8, D1 antagonist -33*, D1 potentiator -6 and D3 ag -5.
CC(=O)Nc1cccc(C(=O)OCC(=O)NC2CCCCCCC2)c1 was read as D3 antag -10, D1 agonist 6, D1 antagonist -39*, D1 potentiator -5 and D3 ag -11.
For O=C(CSc1nccc(=O)[nH]1)Nc1ccc2ccccc2c1 the results were D3 antag 12 and D3 ag 7.
COc1ccc(-c2noc(=O)n2Cc2cc(C)ccc2C)cc1 was read as D3 antag 0, D1 agonist 4, D1 antagonist 8, D1 potentiator 7 and D3 ag -22.
CCCCSCCCNC(=O)c1cn(C)c2ccc(S(=O)(=O)N3CCCCCC3)cc2c1=O was read as D1 agonist -1, D1 antagonist 0, D1 potentiator 0 and D3 ag 0.
`COc1ccc(OC)c(-c2cc(C(=O)Nc3sc4c(c3C#N)CCC(C)C4)c3ccccc3n2)c1` (configuration not stated) gave D3 antag -11, D1 agonist 3, D1 antagonist -47*, D1 potentiator -3 and D3 ag 8.
Screening Cc1ccc(/C=C/C(=O)Nc2nn[nH]n2)o1 returned D3 antag 0, D1 agonist 3, D1 antagonist -1, D1 potentiator -3 and D3 ag 1.
For CCOC(=O)C1CCN(C(=O)c2nn(-c3ccc(OC)c(Cl)c3)c(=O)c3c2c2ccccc2n3C)CC1 the results were D1 agonist 4, D1 antagonist 4, D1 potentiator 8 and D3 ag 5.
`CCN1/C(=C\C=C(C(C)=O)C(C)=O)Sc2ccccc21` gave D3 antag 7, D1 agonist 80*, D1 antagonist 12, D1 potentiator -4 and D3 ag 0.
For Oc1c(Br)cc(Br)cc1/C=N/c1nccs1 the results were D3 antag -55*, D1 agonist 3, D1 antagonist -11, D1 potentiator -9 and D3 ag -23.
`COc1ccc(OC)c(NC(=O)NCCN2CCN(c3ccccc3)CC2)c1` gave D3 antag -67*, D1 agonist 9, D1 antagonist -54*, D1 potentiator -7 and D3 ag 5.
Cc1ccc(Cn2c(=O)n(Cc3ccccc3Cl)c(=O)c3cccnc32)cc1 was read as D1 agonist 2, D1 antagonist 13, D1 potentiator -6 and D3 ag 4.
For COc1ccc(C(=O)C(OC(=O)c2ccccc2Cl)c2ccccc2)cc1 (configuration not stated) the results were D3 antag 0, D1 agonist 11, D1 antagonist -33*, D1 potentiator -8 and D3 ag -6.
For COc1cc(/C=C2\SC(=Nc3ccc(O)cc3)NC2=O)cc(OC)c1OC the results were D3 antag -22, D1 agonist 1, D1 antagonist 3, D1 potentiator 0 and D3 ag -9.
Screening CCn1nccc1NC(=O)c1csc([C@H]2C[C@H](O)[C@@H](CO)O2)n1 returned D3 antag 7 and D3 ag 1.
For Cc1cc(=O)oc2cc(OCc3ccc(C(=O)OCC(=O)Nc4ccccc4OC(F)F)cc3)ccc12 the results were D3 antag -7, D1 agonist 7, D1 antagonist -2, D1 potentiator -4 and D3 ag 8.
`O=C(CCNC(=O)c1ccccc1Cl)Nc1nccs1` gave D3 antag 6, D1 agonist 2, D1 antagonist -3, D1 potentiator -5 and D3 ag 5.
`CC(=O)Nc1ccc(NC(=O)C(C)OC(=O)c2ccc(N(C)C)cc2)cc1` (configuration not stated) gave D3 antag -17, D1 agonist 5, D1 antagonist -16 and D3 ag -10.
For COc1cc(OC)c(OC)cc1/C=C/c1cc(C(=O)O)c2ccccc2n1 the results were D3 antag 7, D1 agonist 4, D1 antagonist 12, D1 potentiator -3 and D3 ag 10.
For O=S(=O)(NCc1nc2cccnc2n1Cc1ccccc1Cl)c1ccc2c(c1)CCCC2 the results were D1 agonist 5, D1 antagonist -5, D1 potentiator 1 and D3 ag -1.
For O=C1C=C(c2ccc(Oc3ccccc3)cc2)C[C@@H](c2ccc(F)cc2)C1 the results were D3 antag -73*, D1 agonist 5, D1 potentiator -1 and D3 ag -8.
Screening O=C(O)c1ccc2c(c1)C(=O)N([C@]1(C(=O)O)C[C@H]1c1ccccc1)C2=O returned D1 agonist 2, D1 antagonist -6 and D1 potentiator -4.
Screening O=C(COC(=O)C1(c2ccccc2F)CCCC1)NC1CCS(=O)(=O)C1 (configuration not stated) returned D3 antag -62*, D1 agonist 3, D1 antagonist 15, D1 potentiator -2 and D3 ag -5.
For C=CS(=O)(=O)O the results were D3 ag -24.
For COCCn1c(C)cc(O)c(C(c2ccccc2)N2CCC(C)CC2)c1=O (configuration not stated) the results were D1 agonist -1, D1 antagonist -6, D1 potentiator 1 and D3 ag -10.
Screening COC(=O)c1ccc(CSc2ccc3nnc(-c4cccnc4)n3n2)o1 returned D1 agonist 2, D1 antagonist -46* and D1 potentiator -14.
COc1cc(/C=C(/C#N)C(=O)NCc2ccccc2)cc(OC)c1OC was read as D3 antag -13, D1 agonist 1, D1 antagonist 24, D1 potentiator -3 and D3 ag -5.
